# Screens (PubChem BioAssay)
# The entries come from a sample that favours hits as a whole.
# Pf Dd2 inh – blocks in vitro growth of P. falciparum Dd2. AID 1347417. 120,000 tested, 4.3% active. P. falciparum Dd2 growth, SYBR Green, 72 h. Potency, µM (doses to about 28.9 µM), for inactives: at the top dose activity, negative = inhibition, actives largely listed as inhibitors; active = well fitted inhibition curve with a large enough effect;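 also: plate controls were DMSO vehicle for no effect and reference drug for full effect; nearly all actives have a fitted effect of over 65% in size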
#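 Infected erythrocytes (Dd2, 0.3% parasitemia, 2.5% hematocrit final) are added to compound in RPMI-1640/Albumax II medium, grown 72 h at 37C in low oxygen, then lysed with saponin/Triton-X containing SYBR Green and read by fluorescence.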
# An asterisk follows results filed as active; i = inactive; [ ] = dose if it differs, or a comment. Potency is read from the fitted curve at half-maximal effect.
SMILES,Pf Dd2 inh
COc1cc(F)ccc1-c1ccnc2nc(C3CCCO3)nn12 (centres undefined),-21%
CN1CCC(Oc2ccc(C(=O)N3CCOCC3)cn2)CC1,7%
O=C(Cn1ccn2nc(-c3ccc(F)cc3)c(CO)c2c1=O)Nc1cc(F)cc(F)c1,i
CCN(CC)c1cc(CCC(=O)O)ccn1,53%
Cc1ccc(-n2c(/C=C/c3ccc(Br)s3)nc3ccccc3c2=O)cc1,10%
CC(C)CCNC(=O)C1C(c2cccc(NC(=O)c3ccco3)c2)OC(=O)N1Cc1ccccc1 (centres undefined),i
O=C(c1ccccc1)N1CCC(N(C(=O)C2CC2)C2CCOCC2)CC1,39%
C[C@@H]1CN(C(=O)Cn2c3c(c(=O)n2Cc2ccccc2)CCN(Cc2ccccc2)C3)C[C@H](C)O1,19%
Cc1ccc(-c2cn3c(n2)N(C(=O)Cn2ccnc2C)CCC3)cc1,10µM*
COC[C@@H]1CN(Cc2ccc(OC)cc2OC)C[C@H]1C(=O)NC1CC1,-28%
COc1ccc(CCN(Cc2ccccc2F)CC2(O)CCCNC2)cc1 (centres undefined),13µM*
COc1ccc(CNC(=O)c2ccc3c(c2)N(Cc2ccccc2)C(=O)c2ccccc2S3=O)cc1 (centres undefined),44%
CCCn1ccc2sc(C)c(C(=O)NC(C)c3ccc(OC)c(OC)c3)c2c1=O (centres undefined),-13%
CCc1ccc(CN(C)C(=O)c2cn(CC3COc4ccccc4O3)nn2)cc1 (centres undefined),-10%
CCOc1ccc(C2CC(=O)c3c([nH]c(C(=O)OC4CCC(C)CC4)c3C)C2)cc1 (centres undefined),-8%
COc1ccccc1-c1nc(C(=O)NCc2ccc3c(c2)OCO3)n2ccncc12,13µM*
COc1ccc(NC(=O)Cn2nc3n(c2=O)CCCC3)cc1OC,41%
COc1cccc([S+](=O)([O-])N2CCC3(CC2)C(=NC2CCCC2)NC(=O)N3c2cc(F)cc(F)c2)c1,i
Cc1cc(Cl)ccc1S(=O)(=O)N1CC(c2nc(-c3ccncc3)no2)C1,-23%
O=C1NC(=NC2CCCCC2)C2(CCN(Cc3ccccc3)CC2)N1c1cc(F)cc(F)c1,60%
Cc1nc2c(c(-c3ccc(O)cc3)n1)CN(CC1CC1)CC2,i
O=C(c1ccc(F)cc1)N1CCC2(CC1)CC(Cc1ccccc1)=NO2,-5%[44.1 µM]
COc1ccccc1C(=O)Nc1ccnn1C1CCN(C(=O)CN)CC1,-8%
COCC1(CNCc2cn(C)c3ccccc23)C[C@@H](O)[C@@H](O)C1 (some centres undefined),i
COc1ccc(S(=O)(=O)NCC(c2ccc(N(C)C)cc2)N2CCOCC2)cc1 (centres undefined),-16%
SMILES,Pf Dd2 inh
COc1ccc(C2=C(C(C)=O)Sc3nnc(-c4ccc(C)cc4)n3N2C(C)=O)cc1OC,2.5µM*
CC(C)Oc1ccc(C(=O)N2CCC3(CC2)c2nccn2-c2ccccc2CN3C)cc1,i[5.79 µM]
COc1ccc(Cl)cc1C(=O)N1CCC2(CC1)CN(C(C)=O)CC2CO (centres undefined),-5%
COC(=O)C1=C(C)N=C2SC=C(CC(=O)NCCc3cccs3)N2C1c1cccc(OC)c1 (centres undefined),i
CC(C)N(C)C(=O)CN1C(=O)C2(CCNCC2)Nc2ccccc21,-20%
COc1ccc(N2CCN(CCCNC(=O)Nc3ccccc3)CC2)cc1,i
COc1ccc(CNC(=O)c2ccc3c(c2)N(Cc2ccccc2F)C(=O)c2ccccc2S3(=O)=O)cc1,i
CCCS(=O)(=O)N1CCCN(Cc2ccncc2)C(c2ccccc2)CC(=O)NCC1 (centres undefined),14µM*
Cc1ccc(C(=O)Nc2ccc3c(N4CCOCC4)ncnc3c2)cc1C,11µM*
COc1cc(CNCCc2ccc(F)cc2)ccc1OCC(O)CN1CCSCC1 (centres undefined),-18%
COCCCNC(=O)CN1CC2CC(C1)[C@H]1CCCC(=O)N1C2 (some centres undefined),4%
O=C(NCc1cccs1)c1cc(C2CC2)nc2onc(C3CCNC3)c12 (centres undefined),-11%
CO[C@@](C(=O)N1CCOC[C@H]1c1ncc(-c2ccccc2)[nH]1)(c1ccccc1)C(F)(F)F,i
COc1ccc(Nc2n[nH]c(C(O)c3cccc(C(F)(F)F)c3)n2)cn1 (centres undefined),2%[44.1 µM]
O=C(c1ccccc1)N1CCn2c(nnc2C2CCCNC2)C1 (centres undefined),-7%[44.1 µM]
COc1ccc(-n2c(-c3ccco3)nc3c(cnn3-c3ccc(Cl)cc3)c2=O)cc1,10µM*
Cc1cccc(-n2c(=O)c3c(cc(C)n3C)n(CC(=O)Nc3ccccc3F)c2=O)c1,i
Cn1c(Cn2cccn2)nnc1C1CCCN(C(=O)c2cccc(F)c2)C1 (centres undefined),6%
O=C(COc1ccccc1)N(Cc1cccnc1)c1nc2ccc(F)cc2s1,15%
COc1ccc(CN2CC3(CCN(C(=O)c4cn[nH]c4-c4ccc(F)cc4)CC3)C2=O)cc1,-2%
COc1ccc(Cl)cc1S(=O)(=O)N1CCC(OC2CCN(C)CC2)CC1,3.2µM*
CC(C)Oc1cc(-c2ccc(C(C)N3CCOCC3)cc2)nc(N)n1 (centres undefined),-5%
COc1cc(NC(=S)N[C@H]2CO[C@H]3[C@@H]2OC[C@@H]3n2nnnc2-c2cccc(OC)c2)cc(OC)c1,i
Cc1ccc(S(=O)(=O)N[C@H](C)c2onc(C)c2C(=O)O)cc1,6%[44.1 µM]
COc1ccc(NC(=O)CCC2CCCN(C(=O)c3ccccc3SC)C2)cc1Cl (centres undefined),i
Cc1noc(C)c1-c1cc(-c2cnn(C)c2)cn2cncc12,-9%[44.1 µM]
